In a collection of fitness landscapes (doi:10.1126/science.1257360):
In all, about 140,000 sequences were measured (“enrichment ratio after two sorts for PhoP signalling”: median about 0, highest 2% from about 11 on). The full list was thinned out, with the highest values kept by preference.

B1: PhoQ; a variant is named by its letters at X, in order, P23837 (parent)
chain: MKKLLRLFFPLSLRVRFLLATAAVVLVLSLAYGMVALIGYSVSFDKTTFRLLRGESNLFYTLAKWENNKLHVELPENIDKQSPTMTLIYDENGQLLWAQRDVPWLMKMIQPDWLKSNGFHEIEADVNDTSLLLSGDHSIQQQLQEVREDDDDAEMTHSVAVNVYPATSRMPKLTIVVVDTIPVELKSSYMVWSWFIYVLSANLLLVIPLLWVAAWWSLRPIEALAKEVRELEEHNRELLNPATTRELTSLVRNLNRLLKSERERYDKYRTTLTDLTHSLKTPLXXLQXXLRSLRSEKMSVSDAEPVMLEQISRISQQIGYYLHRASMRGGTLLSRELHPVAPLLDNLTSALNKVYQRKGVNISLDISPEISFVGEQNDFVEVMGNVLDNACKYCLEFVEISARQTDEHLYIVVEDDGPGIPLSKREVIFDRGQRVDTLRPGQGVGLAVAREITEQYEGKIVAGESMLGGARMEVIFGRQHSAPKDE

Variants of: B1
Test: enrichment ratio after two sorts for PhoP signalling (ratio (wild type AVST 3.29)); higher = more functional
Details: with PhoP (E. coli)
KSMV showed an enrichment ratio of at most 0.25. TSMI was tested, and the enrichment ratio was 23. For TSMV, the enrichment ratio was 19.3. Variant TSMW has an enrichment ratio of at most 0.25. In the case of KSMI, the enrichment ratio is reported as at most 0.25. In the case of FSMV, the enrichment ratio is reported as 9.33. RCKQ was tested, and the enrichment ratio was at most 0.25. Work on VMWK yielded an enrichment ratio of at most 0.25. Work on AQIM yielded an enrichment ratio of 2.44. MGFC showed an enrichment ratio of 14.4. Variant MLWC has an enrichment ratio of at most 0.25. Work on MGFA yielded an enrichment ratio of 3.62. MGLC showed an enrichment ratio of 19.1. MGWC showed an enrichment ratio of 32.1. Work on QRLC yielded an enrichment ratio of at most 0.25. MGFS gave an enrichment ratio of 2.82. MGDY was tested, and the enrichment ratio was at most 0.25. Variant MGNS has an enrichment ratio of at most 0.25. With IHNL the enrichment ratio was at most 0.25. Work on VPHV yielded an enrichment ratio of at most 0.25. QVMI was tested, and the enrichment ratio was at most 0.25. For QDPG, the enrichment ratio was at most 0.25. With LMRT the enrichment ratio was at most 0.25. In the case of HNWM, the enrichment ratio is reported as at most 0.25. Work on SIWN yielded an enrichment ratio of 4.21. KSAN was tested, and the enrichment ratio was at most 0.25. For SSAN, the enrichment ratio was 12.6. With SRAN the enrichment ratio was at most 0.25. In the case of SLAN, the enrichment ratio is reported as 13.8. SFAN gave an enrichment ratio of at most 0.25. Work on SIAN yielded an enrichment ratio of 22.8. VLAN gave an enrichment ratio of at most 0.25. NSAN gave an enrichment ratio of at most 0.25. TLAN gave an enrichment ratio of 12.5. With KYAN the enrichment ratio was at most 0.25. Variant PLAN has an enrichment ratio of at most 0.25. Work on AYNP yielded an enrichment ratio of at most 0.25. In the case of MNQS, the enrichment ratio is reported as at most 0.25. For QHYQ, the enrichment ratio was at most 0.25. Variant SAQN has an enrichment ratio of at most 0.25. KQAN gave an enrichment ratio of at most 0.25. In the case of SAAN, the enrichment ratio is reported as 11.7. Work on IPYG yielded an enrichment ratio of at most 0.25. Work on MDSP yielded an enrichment ratio of 1.12. NDLM gave an enrichment ratio of at most 0.25. MPWY showed an enrichment ratio of at most 0.25. TTWY was tested, and the enrichment ratio was 14. MMWF gave an enrichment ratio of at most 0.25. In the case of YTWY, the enrichment ratio is reported as at most 0.25. With MTWF the enrichment ratio was 11.8. With LTWY the enrichment ratio was 2.54. For YTWF, the enrichment ratio was at most 0.25. For MTWI, the enrichment ratio was 10.2. MTWY showed an enrichment ratio of 21.6. For REII, the enrichment ratio was at most 0.25. QNIY gave an enrichment ratio of at most 0.25. In the case of RKGF, the enrichment ratio is reported as at most 0.25. RLAG was tested, and the enrichment ratio was at most 0.25. Variant LLSD has an enrichment ratio of at most 0.25. Variant KHVD has an enrichment ratio of at most 0.25. WVTG was tested, and the enrichment ratio was at most 0.25. WRYK showed an enrichment ratio of at most 0.25. In the case of DWAR, the enrichment ratio is reported as at most 0.25. For DQSP, the enrichment ratio was at most 0.25. With HHVS the enrichment ratio was at most 0.25. Work on HLFA yielded an enrichment ratio of at most 0.25. Variant WIAG has an enrichment ratio of at most 0.25. In the case of KKAG, the enrichment ratio is reported as at most 0.25. With TIFG the enrichment ratio was at most 0.25. Work on TIAG yielded an enrichment ratio of 21.3. With AIAG the enrichment ratio was 12.5. For AKAG, the enrichment ratio was at most 0.25. EQNT gave an enrichment ratio of at most 0.25. Variant MHNT has an enrichment ratio of at most 0.25. ITTY gave an enrichment ratio of at most 0.25. Variant FVHV has an enrichment ratio of 12.9. Work on TTQV yielded an enrichment ratio of 16.2. For TTHV, the enrichment ratio was 14.6. STQV showed an enrichment ratio of 2.63. Variant NVHV has an enrichment ratio of at most 0.25. YTQV was tested, and the enrichment ratio was at most 0.25. TTIV gave an enrichment ratio of 0.549. TTMV was tested, and the enrichment ratio was 28.9. For FSHV, the enrichment ratio was at most 0.25. With FDHV the enrichment ratio was at most 0.25. TTPV gave an enrichment ratio of at most 0.25. Variant YTHV has an enrichment ratio of at most 0.25. For SKAG, the enrichment ratio was at most 0.25. With TMDC the enrichment ratio was at most 0.25. Work on CSSV yielded an enrichment ratio of 0.253. Variant LKSK has an enrichment ratio of at most 0.25. Variant QYAS has an enrichment ratio of at most 0.25. With DYQS the enrichment ratio was at most 0.25. Variant HVFV has an enrichment ratio of at most 0.25. In the case of VSIQ, the enrichment ratio is reported as at most 0.25. TGHV showed an enrichment ratio of 16.1. RGHV showed an enrichment ratio of at most 0.25. GGHV gave an enrichment ratio of at most 0.25. In the case of YHQM, the enrichment ratio is reported as at most 0.25. For DRRP, the enrichment ratio was at most 0.25. Work on AKSC yielded an enrichment ratio of 23.2. TKSC was tested, and the enrichment ratio was 5.09. Work on ANSK yielded an enrichment ratio of at most 0.25. ARSC showed an enrichment ratio of at most 0.25. With ANSC the enrichment ratio was 11.9. Work on ADSC yielded an enrichment ratio of at most 0.25. VIHS was tested, and the enrichment ratio was at most 0.25. For QISE, the enrichment ratio was at most 0.25. For IIPR, the enrichment ratio was at most 0.25. In the case of TIIG, the enrichment ratio is reported as at most 0.25. Work on MKWT yielded an enrichment ratio of at most 0.25. MPWT was tested, and the enrichment ratio was at most 0.25. QIWT showed an enrichment ratio of 20.8. TPWT was tested, and the enrichment ratio was at most 0.25. MMWT was tested, and the enrichment ratio was at most 0.25. For LCWT, the enrichment ratio was at most 0.25. For TSWT, the enrichment ratio was 13.4. Variant MEWT has an enrichment ratio of 34.7. QLWT was tested, and the enrichment ratio was at most 0.25. QQWT was tested, and the enrichment ratio was at most 0.25. QRWT showed an enrichment ratio of at most 0.25. Work on QEWT yielded an enrichment ratio of 11.3. In the case of LESG, the enrichment ratio is reported as at most 0.25. KRHA showed an enrichment ratio of at most 0.25. DVYV showed an enrichment ratio of at most 0.25. SDAE showed an enrichment ratio of at most 0.25. Variant YELP has an enrichment ratio of at most 0.25. EIRK was tested, and the enrichment ratio was at most 0.25. ESAA showed an enrichment ratio of at most 0.25. Variant EVKR has an enrichment ratio of at most 0.25. With KHRA the enrichment ratio was at most 0.25. In the case of IFHG, the enrichment ratio is reported as at most 0.25. MCIH gave an enrichment ratio of at most 0.25. With NEWT the enrichment ratio was 32. With ITWT the enrichment ratio was at most 0.25. Variant TTWT has an enrichment ratio of 15. With YTWT the enrichment ratio was at most 0.25. With FFWT the enrichment ratio was at most 0.25. Variant QGWT has an enrichment ratio of 36. KEWT was tested, and the enrichment ratio was at most 0.25. With MQWT the enrichment ratio was 21.2. FQWT showed an enrichment ratio of at most 0.25. VRWT showed an enrichment ratio of at most 0.25. MRWT was tested, and the enrichment ratio was at most 0.25. DMWT was tested, and the enrichment ratio was at most 0.25. For NKIQ, the enrichment ratio was at most 0.25. Work on ENRF yielded an enrichment ratio of at most 0.25. PLPI gave an enrichment ratio of at most 0.25. WSFP showed an enrichment ratio of at most 0.25. YDQD gave an enrichment ratio of at most 0.25. VCTS showed an enrichment ratio of at most 0.25. For WTPD, the enrichment ratio was at most 0.25. SKDW showed an enrichment ratio of at most 0.25.
